Laboratory results taken from PubChem BioAssay (Tox21).
Inconclusive results are not listed. Active and inactive are the calls of the source. Calls come from the whole dose curve; as a rule, active = well fitted curve in the direction sought with a large enough effect in the repeat runs; inconclusive = weak or mixed curves; inactive = no such curve, though single readings can be large; an effect the other way counts as inactive or inconclusive.

Test: A CellTox Green Cytotoxicity Assay to monitor cytotoxicity in HepG2 cells - 40 hour (AID 1224879); note: nearly all actives have a fitted effect of over 40% in size; note: potency is the fitted concentration of half-maximal effect
Details: CellTox Green fluorescence; series mostly up to 76.8 µM; cytotoxicity increase: at the top concentration
How it was run: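 Real-time cytotoxicity: fluorescence of a cell-impermeant cyanine dye binding DNA of dead HepG2 cells, measured repeatedly (0–40 h) during compound exposure at 37 C. Cells seeded 600/well with reagent, dosed after 5 h.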
% is set by controls: 0 for no effect and ±100 for the full control effect.

Compound	cytotoxicity increase	Potency
CCOC(=O)OC(=O)OCC	6.27% (inactive)	
C/C=C/C(=O)OCC(C)C	1.68% (inactive)	
[Cl][Sc]([Cl])[Cl]	8.99% (inactive)	
COC(=O)c1ccc([N+](=O)[O-])cc1	-14.6% (inactive)	
CCCCCCCCCCCCS(=O)(=O)Cl	-19.9% [at 15.8 µM] (inactive)	
CSc1ccc(O)cc1C	0.354% (inactive)	
CN(C)CCOc1ccc(/C(=C(/CCCl)c2ccccc2)c2ccccc2)cc1		32.5 µM (active)
COCCC(=O)OC	-6.14% (inactive)	
COc1cccc(-c2ccc(/C=C\CN3CCCCCC3)cc2Cl)c1		38.7 µM (active)
CCN(CCC#N)c1ccc(N=Nc2ccc([N+](=O)[O-])cc2)cc1	-15.7% (inactive)	
Nc1cc([N+](=O)[O-])ccc1Cl	6.46% (inactive)	
O=c1[nH]cccc1O	-2.09% (inactive)	
CCN(CC)c1ccc(C=O)cc1	-7.7% (inactive)	
CC(CC(C)(C)C)CC(C)(C)CC(C)(C)C (stereo not drawn)	-17.8% [at 35.3 µM] (inactive)	
CCCCCCCCCC[N+](C)(CCCCCCCCCC)CCC[Si](OC)(OC)OC		19.5 µM (active)
CN1CCN(C)CC1	-12.1% (inactive)	
NC(=O)C1CO1 (stereo not drawn)	3.16% (inactive)	
CC1(C)[C@H](C(=O)OCc2cccc(Oc3ccccc3)c2)[C@@H]1C=C(Cl)Cl	17.9% (inactive)	
COc1cc2ncnc(Nc3cccc(Cl)c3)c2cc1OC	-19.3% [at 15.8 µM] (inactive)	

Compound	cytotoxicity increase	Potency
CN1CCN(c2ccccc2/C=C2\SCCN(c3ccc(Cl)c(Cl)c3)C2=O)CC1		19.5 µM (active)
COc1cc(C(C)C)ccc1C	-18.2% [at 15.8 µM] (inactive)	
C1CCSC1	1.43% (inactive)	
CCCCCN=C(N)N/N=C/c1c[nH]c2ccc(OC)cc12		5.35 µM (active)
CCc1cccc(C)c1N(C(=O)CS(=O)(=O)O)C(C)COC (stereo not drawn)	-20.5% (inactive)	
N#CCCOCCC#N	-12% (inactive)	
CCCCCCCCSCc1cc(C)c(O)c(CSCCCCCCCC)c1	1.46% (inactive)	
Nc1ccc(F)c([N+](=O)[O-])c1	-23.2% (inactive)	
CCCCNc1ccc(NCCCC)c2c1C(=O)c1ccccc1C2=O	-3.23% [at 15.8 µM] (inactive)	
CCc1c(C)cc(N)c(CC)c1N	-13.4% (inactive)	
C=Cc1ccc(O)c(OC)c1	0.381% (inactive)	
Nc1ccc(Oc2cccc(Oc3ccc(N)cc3)c2)cc1	-0.313% (inactive)	
Nc1ccc(Cl)c([N+](=O)[O-])c1	1.81% (inactive)	
CCNc1nc(NC(C)(C)C)nc(OC)n1	1.2% (inactive)	
CN1CCN(CCCN2c3ccccc3Sc3ccc(C(F)(F)F)cc32)CC1		23.9 µM (active)
C=C(C)CCO	-23.1% (inactive)	
O=C(O)CN(CCCN(CC(=O)O)CC(=O)O)CC(=O)O	-13.1% [at 15.8 µM] (inactive)	
CN(C[C@@H](CC[N+]12CCC(C3CCCCC3)(CC1)CC2)c1ccc(Cl)c(Cl)c1)C(=O)c1cc(C(F)(F)F)cc(C(F)(F)F)c1		24.5 µM (active)

Test: qHTS RealTime-Glo MT Cell Viability Assay in HEK293 cells - 0 hour (AID 1224880); note: top concentration of the series differs between compounds; nearly all actives have a fitted effect of over 45% in size
Details: RealTime-Glo luminescence; series mostly up to 76.8 µM; activity change, negative = cytotoxicity: at the top concentration
How it was run: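 Luminescence, which tracks viable cell number through reduction of the prosubstrate to a NanoLuc substrate, was read over continuous 37 C culture. Cells (600/well) were premixed with reagent and rested 5 h before 23 nL of compound in DMSO was pinned.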

Compound	activity change, negative = cytotoxicity
[Cl][Sc]([Cl])[Cl]	-7.25% (inactive)
CCCCCCCCCCCCS(=O)(=O)Cl	-1.06% [at 15.8 µM] (inactive)
COCCC(=O)OC	-3.34% (inactive)
CCN(CCC#N)c1ccc(N=Nc2ccc([N+](=O)[O-])cc2)cc1	4.41% (inactive)
Nc1cc([N+](=O)[O-])ccc1Cl	21.7% (inactive)
O=c1[nH]cccc1O	-1.49% (inactive)
CC(CC(C)(C)C)CC(C)(C)CC(C)(C)C (stereo not drawn)	-9.58% [at 35.3 µM] (inactive)
NC(=O)C1CO1 (stereo not drawn)	-1.12% (inactive)
CC1(C)[C@H](C(=O)OCc2cccc(Oc3ccccc3)c2)[C@@H]1C=C(Cl)Cl	1.47% (inactive)
COc1cc2ncnc(Nc3cccc(Cl)c3)c2cc1OC	-2.52% [at 15.8 µM] (inactive)
CCc1cccc(C)c1N(C(=O)CS(=O)(=O)O)C(C)COC (stereo not drawn)	-8.25% (inactive)
N#CCCOCCC#N	9.51% (inactive)
CCCCCCCCSCc1cc(C)c(O)c(CSCCCCCCCC)c1	-18.9% (inactive)
CCCCNc1ccc(NCCCC)c2c1C(=O)c1ccccc1C2=O	-4.14% [at 15.8 µM] (inactive)
CCc1c(C)cc(N)c(CC)c1N	1.23% (inactive)
CCNc1nc(NC(C)(C)C)nc(OC)n1	0.787% (inactive)
C=C(C)CCO	-0.879% (inactive)
O=C(O)CN(CCCN(CC(=O)O)CC(=O)O)CC(=O)O	-10.1% [at 15.8 µM] (inactive)
CN(C[C@@H](CC[N+]12CCC(C3CCCCC3)(CC1)CC2)c1ccc(Cl)c(Cl)c1)C(=O)c1cc(C(F)(F)F)cc(C(F)(F)F)c1	-11.4% (inactive)

Test: A CellTox Green Cytotoxicity Assay to monitor cytotoxicity in HEK293 cells - 32 hour (AID 1224881); note: nearly all actives have a fitted effect of over 40% in size; note: potency is the fitted concentration of half-maximal effect
Details: CellTox Green fluorescence; series mostly up to 76.8 µM; cytotoxicity increase: at the top concentration
How it was run: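 Fluorescence from a DNA-binding dye excluded by viable cells was measured repeatedly in the same HEK293 wells (600 cells/well) during continuous compound exposure at 37 C. Each assay gives one read point: 0, 8, 16, 24, 32 or 40 h.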

Compound	cytotoxicity increase	Potency
CCOC(=O)OC(=O)OCC	0.244% (inactive)	
C/C=C/C(=O)OCC(C)C	-1.18% (inactive)	
[Cl][Sc]([Cl])[Cl]	-3.77% (inactive)	
COC(=O)c1ccc([N+](=O)[O-])cc1	-7.75% (inactive)	
CCCCCCCCCCCCS(=O)(=O)Cl	-1.06% [at 15.8 µM] (inactive)	
CSc1ccc(O)cc1C	18.1% (inactive)	
CN(C)CCOc1ccc(/C(=C(/CCCl)c2ccccc2)c2ccccc2)cc1		40.9 µM (active)
COCCC(=O)OC	-0.469% (inactive)	
COc1cccc(-c2ccc(/C=C\CN3CCCCCC3)cc2Cl)c1		43.4 µM (active)
CCN(CCC#N)c1ccc(N=Nc2ccc([N+](=O)[O-])cc2)cc1	-1.93% (inactive)	
Nc1cc([N+](=O)[O-])ccc1Cl	-15.1% (inactive)	
O=c1[nH]cccc1O	10% (inactive)	
CCN(CC)c1ccc(C=O)cc1	-18.1% (inactive)	
CC(CC(C)(C)C)CC(C)(C)CC(C)(C)C (stereo not drawn)	-12.7% [at 35.3 µM] (inactive)	
CCCCCCCCCC[N+](C)(CCCCCCCCCC)CCC[Si](OC)(OC)OC		24.5 µM (active)
CN1CCN(C)CC1	16.7% (inactive)	
NC(=O)C1CO1 (stereo not drawn)	-3.55% (inactive)	
CC1(C)[C@H](C(=O)OCc2cccc(Oc3ccccc3)c2)[C@@H]1C=C(Cl)Cl	10.1% (inactive)	
COc1cc2ncnc(Nc3cccc(Cl)c3)c2cc1OC	0.0774% [at 15.8 µM] (inactive)	

Compound	cytotoxicity increase	Potency
CN1CCN(c2ccccc2/C=C2\SCCN(c3ccc(Cl)c(Cl)c3)C2=O)CC1		49 µM (active)
COc1cc(C(C)C)ccc1C	-4.81% [at 15.8 µM] (inactive)	
C1CCSC1	-48.3% (inactive)	
CCCCCN=C(N)N/N=C/c1c[nH]c2ccc(OC)cc12		6.01 µM (active)
CCc1cccc(C)c1N(C(=O)CS(=O)(=O)O)C(C)COC (stereo not drawn)	-22.3% (inactive)	
N#CCCOCCC#N	-11% (inactive)	
CCCCCCCCSCc1cc(C)c(O)c(CSCCCCCCCC)c1	-15.1% (inactive)	
Nc1ccc(F)c([N+](=O)[O-])c1	-0.0526% (inactive)	
CCCCNc1ccc(NCCCC)c2c1C(=O)c1ccccc1C2=O	-0.0716% [at 15.8 µM] (inactive)	
CCc1c(C)cc(N)c(CC)c1N	1.47% (inactive)	
C=Cc1ccc(O)c(OC)c1	6.03% (inactive)	
Nc1ccc(Oc2cccc(Oc3ccc(N)cc3)c2)cc1	-0.724% (inactive)	
Nc1ccc(Cl)c([N+](=O)[O-])c1	-0.918% (inactive)	
CCNc1nc(NC(C)(C)C)nc(OC)n1	-13.9% (inactive)	
CN1CCN(CCCN2c3ccccc3Sc3ccc(C(F)(F)F)cc32)CC1		23.9 µM (active)
C=C(C)CCO	-4.21% (inactive)	
O=C(O)CN(CCCN(CC(=O)O)CC(=O)O)CC(=O)O	1.94% [at 15.8 µM] (inactive)	
CN(C[C@@H](CC[N+]12CCC(C3CCCCC3)(CC1)CC2)c1ccc(Cl)c(Cl)c1)C(=O)c1cc(C(F)(F)F)cc(C(F)(F)F)c1		34.7 µM (active)
